Inconclusive results are not listed. The source made the active and inactive calls.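 The calls were made as follows, unless noted: active = GFP signal, as percent of the solvent control, above the screen mean plus 3 SD, about 149; inconclusive = no reading because the compound's own fluorescence upset strain identification; inactive = the rest.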

The first assay is described as follows: modulators of CIT2-GFP expression in yeast, primary screen, S. cerevisiae, GFP fusion, multiplex flow cytometry (AID 1870;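 active = percent response above a set limit, the screen-wide mean plus 3 SD, cut at about 130% in these data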;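 also: barcoded CIT2-GFP strain pooled with four other GFP strains with rapamycin as positive control; median GFP fluorescence per well over plate mean of DMSO wells so 100% = DMSO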). Conditions: 3 h, at 10 µM, stronger effect = higher value.
Turning to `CCC(C)NCCOc1ccc(C(C)(C)c2ccccc2)cc1` (stereo not given), the percent response of DMSO control was 104% (inactive).

Turning to `O=C(NCc1ccc(N2CCCC2=O)cc1)c1ccc(F)cc1`, the percent response of DMSO control is 100% (inactive).

On to `CC1(C)O[C@@H]2C[C@H]3[C@@H]4C[C@H](F)C5=CC(=O)CC[C@]5(C)[C@H]4[C@@H](O)C[C@]3(C)[C@]2(C(=O)CO)O1`, for which the percent response of DMSO control is 89.3% (inactive).

Regarding `N/C(=N\OC(=O)CCCOc1ccc(Cl)cc1Cl)c1ccncc1`, the percent response of DMSO control is 108% (inactive).

As for `COCCCN1C(=O)/C(=C\c2cccs2)C(C(=O)OC)=C1C`, the percent response of DMSO control is 92.9% (inactive).

For `Cc1ccc2nc(C)c3c(c2c1)OC(C(C)(Cl)Br)C3` (stereo not given), the percent response of DMSO control was 111% (inactive).

Consider `CC12COC3(C(=O)Nc4ccc(F)cc4)CC1CCC32C` (stereo not given), for which the percent response of DMSO control was 107% (inactive).

`Cc1ccnc(NS(=O)(=O)c2ccc(N)cc2)n1`: the percent response of DMSO control was 106% (inactive).

`CC1(C)CC(=O)c2cnc(NC(=O)C3CCCC3)nc2C1`: the percent response of DMSO control is 109% (inactive).

Take `COc1ccc(CCN2CNc3c(c(=O)n(C)c(=O)n3C)C2)cc1OC`: the percent response of DMSO control was 102% (inactive).

As for `O=C(O)CCCc1ccccc1`, the percent response of DMSO control was 115% (inactive).

On to `CCCNCC(O)COc1ccccc1C(=O)CCc1ccccc1` (stereo not given), for which the percent response of DMSO control is 89.6% (inactive).

Turning to `COc1ccc(C(=O)O)cc1F`, the percent response of DMSO control is 107% (inactive).

Take `COc1cc(C)nc(-n2nc(C)cc2OC)n1`: the percent response of DMSO control is 96.6% (inactive).

For the molecule `CCCCCCC(=O)N(O)C1CC(=O)N(Cc2ccccc2)C1=O` (stereo not given), the percent response of DMSO control was 107% (inactive).

Take `CC(=O)N1CCN(c2ccc(NC(=O)/C=C/c3ccccc3)cc2)CC1`: the percent response of DMSO control is 105% (inactive).

With `Cc1ccc(Nc2ncccc2C(=O)O)cc1C`, the percent response of DMSO control is 103% (inactive).

Regarding `CCCCCCCC(=O)OCC(O)CO` (stereo not given), the percent response of DMSO control is 97.8% (inactive).

As for `CSCCC(NC(C)=O)C(=O)Oc1ccc2c3c(c(=O)oc2c1)CCCC3` (stereo not given), the percent response of DMSO control is 105% (inactive).

On to `CC(C)CN1CCN(Cc2ccc(C#CC(C)(C)O)cc2)CC1CCO` (stereo not given), for which the percent response of DMSO control was 102% (inactive).

Consider `Cc1nc(C2CC(=O)OC23CCCCC3)cs1` (stereo not given), for which the percent response of DMSO control was 94.8% (inactive).

With `CO[C@H]1C=CO[C@@]2(C)Oc3c(C)c(O)c4c(O)c(c(C=NN5CCN(C)CC5)c(O)c4c3C2=O)NC(=O)C(C)=CC=C[C@H](C)[C@H](O)[C@@H](C)[C@@H](O)[C@@H](C)[C@H](OC(C)=O)[C@@H]1C`, the percent response of DMSO control was 93.9% (inactive).

Regarding `COc1cccc(-n2cc(CNCc3c(C(=O)N(C)C)nc4ccc(Cl)cn34)cn2)c1`, the percent response of DMSO control is 111% (inactive).

As for `S=C(c1ccc2c(c1)OCO2)N1CCCCC1`, the percent response of DMSO control was 104% (inactive).

As for `CC(C)Oc1ccc2c(=O)c(-c3ccccc3)coc2c1`, the percent response of DMSO control is 106% (inactive).

Regarding `CCn1cc(CN2N=C(C)CC2c2ccccc2)c(C)n1` (stereo not given), the percent response of DMSO control is 92.9% (inactive).

Consider `CCCCOc1ccc(C(=O)CCN2CCCCC2)cc1`, for which the percent response of DMSO control is 97.6% (inactive).

As for `NCCCC(N)(C(=O)O)C(F)F` (stereo not given), the percent response of DMSO control is 98.6% (inactive).

`C[N+](C)(C)CCOP(=O)([O-])OC[C@H](O)CO`: the percent response of DMSO control is 105% (inactive).

`O=C(O)C1CCN(C(=O)COc2ccc3c4c(c(=O)oc3c2)CCC4)CC1`: the percent response of DMSO control was 101% (inactive).

Turning to `COc1ccc(OC)c(S(=O)(=O)N2CCCc3ccccc32)c1`, the percent response of DMSO control is 91.3% (inactive).

Regarding `COc1ccc2[nH]c(=O)c3c(c2c1)OC(C)(C)C=C3`, the percent response of DMSO control was 89.1% (inactive).

On to `CCN1CCN(C(=S)c2ccc(OC)cc2)CC1`, for which the percent response of DMSO control is 109% (inactive).

For the molecule `C=CCOc1ccc(C(=O)CC)cc1OC`, the percent response of DMSO control is 104% (inactive).

In the case of `CCc1cccc2c3c([nH]c12)C(CC)(CC(=O)O)OCC3` (stereo not given), the percent response of DMSO control is 100% (inactive).

Regarding `COc1ccc(OC(C)C(=O)Nc2ccccc2F)cc1` (stereo not given), the percent response of DMSO control was 102% (inactive).

With `CCCC(=O)Nc1ccccc1NC(C)=O`, the percent response of DMSO control was 108% (inactive).

In the case of `O=C(O)CCCCCCNC(=O)c1cncc(O)c1`, the percent response of DMSO control was 105% (inactive).

As for `COc1ccc(Br)cc1C(=O)Nc1ccc(C(=O)O)cc1`, the percent response of DMSO control was 88.4% (inactive).

`CC[N+]1(CC)CC2=Cc3ccccc3CC2C1` (stereo not given): the percent response of DMSO control was 93.9% (inactive).

The next assay is described as follows: modulators of LAP4-GFP expression in yeast, primary screen, S. cerevisiae, multiplex flow cytometry (AID 1873). Conditions: 3 h, at 10 µM, stronger effect = higher value.
Consider `CCC(C)NCCOc1ccc(C(C)(C)c2ccccc2)cc1` (stereo not given), for which the GFP response vs DMSO was 94% (inactive).

In the case of `O=C(NCc1ccc(N2CCCC2=O)cc1)c1ccc(F)cc1`, the GFP response vs DMSO was 99.5% (inactive).

Consider `CC1(C)O[C@@H]2C[C@H]3[C@@H]4C[C@H](F)C5=CC(=O)CC[C@]5(C)[C@H]4[C@@H](O)C[C@]3(C)[C@]2(C(=O)CO)O1`, for which the GFP response vs DMSO is 91.5% (inactive).

In the case of `N/C(=N\OC(=O)CCCOc1ccc(Cl)cc1Cl)c1ccncc1`, the GFP response vs DMSO was 118% (inactive).

As to `COCCCN1C(=O)/C(=C\c2cccs2)C(C(=O)OC)=C1C`, the GFP response vs DMSO was 120% (inactive).

`Cc1ccc2nc(C)c3c(c2c1)OC(C(C)(Cl)Br)C3` (stereo not given): the GFP response vs DMSO is 105% (inactive).

With `CC12COC3(C(=O)Nc4ccc(F)cc4)CC1CCC32C` (stereo not given), the GFP response vs DMSO was 73.7% (inactive).

On to `Cc1ccnc(NS(=O)(=O)c2ccc(N)cc2)n1`, for which the GFP response vs DMSO was 102% (inactive).

As to `CC1(C)CC(=O)c2cnc(NC(=O)C3CCCC3)nc2C1`, the GFP response vs DMSO was 80.8% (inactive).

In the case of `COc1ccc(CCN2CNc3c(c(=O)n(C)c(=O)n3C)C2)cc1OC`, the GFP response vs DMSO was 118% (inactive).

Turning to `O=C(O)CCCc1ccccc1`, the GFP response vs DMSO is 76.9% (inactive).

Take `CCCNCC(O)COc1ccccc1C(=O)CCc1ccccc1` (stereo not given): the GFP response vs DMSO was 88.7% (inactive).

For `COc1ccc(C(=O)O)cc1F`, the GFP response vs DMSO is 94.8% (inactive).

As for `COc1cc(C)nc(-n2nc(C)cc2OC)n1`, the GFP response vs DMSO is 92.7% (inactive).

In the case of `CCCCCCC(=O)N(O)C1CC(=O)N(Cc2ccccc2)C1=O` (stereo not given), the GFP response vs DMSO is 94% (inactive).

For `CC(=O)N1CCN(c2ccc(NC(=O)/C=C/c3ccccc3)cc2)CC1`, the GFP response vs DMSO was 100% (inactive).

As for `Cc1ccc(Nc2ncccc2C(=O)O)cc1C`, the GFP response vs DMSO is 80.3% (inactive).

Regarding `CCCCCCCC(=O)OCC(O)CO` (stereo not given), the GFP response vs DMSO is 92.7% (inactive).

Regarding `CSCCC(NC(C)=O)C(=O)Oc1ccc2c3c(c(=O)oc2c1)CCCC3` (stereo not given), the GFP response vs DMSO is 99.9% (inactive).

For the molecule `CC(C)CN1CCN(Cc2ccc(C#CC(C)(C)O)cc2)CC1CCO` (stereo not given), the GFP response vs DMSO is 78.7% (inactive).

Consider `Cc1nc(C2CC(=O)OC23CCCCC3)cs1` (stereo not given), for which the GFP response vs DMSO is 116% (inactive).

For `CO[C@H]1C=CO[C@@]2(C)Oc3c(C)c(O)c4c(O)c(c(C=NN5CCN(C)CC5)c(O)c4c3C2=O)NC(=O)C(C)=CC=C[C@H](C)[C@H](O)[C@@H](C)[C@@H](O)[C@@H](C)[C@H](OC(C)=O)[C@@H]1C`, the GFP response vs DMSO was 78.7% (inactive).

`COc1cccc(-n2cc(CNCc3c(C(=O)N(C)C)nc4ccc(Cl)cn34)cn2)c1`: the GFP response vs DMSO is 90.1% (inactive).

Consider `S=C(c1ccc2c(c1)OCO2)N1CCCCC1`, for which the GFP response vs DMSO is 105% (inactive).

`CC(C)Oc1ccc2c(=O)c(-c3ccccc3)coc2c1`: the GFP response vs DMSO is 83.1% (inactive).

In the case of `CCn1cc(CN2N=C(C)CC2c2ccccc2)c(C)n1` (stereo not given), the GFP response vs DMSO was 116% (inactive).

As for `CCCCOc1ccc(C(=O)CCN2CCCCC2)cc1`, the GFP response vs DMSO is 126% (inactive).

In the case of `NCCCC(N)(C(=O)O)C(F)F` (stereo not given), the GFP response vs DMSO is 107% (inactive).

For the molecule `C[N+](C)(C)CCOP(=O)([O-])OC[C@H](O)CO`, the GFP response vs DMSO is 108% (inactive).

With `O=C(O)C1CCN(C(=O)COc2ccc3c4c(c(=O)oc3c2)CCC4)CC1`, the GFP response vs DMSO is 112% (inactive).

With `COc1ccc(OC)c(S(=O)(=O)N2CCCc3ccccc32)c1`, the GFP response vs DMSO is 126% (inactive).

Consider `COc1ccc2[nH]c(=O)c3c(c2c1)OC(C)(C)C=C3`, for which the GFP response vs DMSO was 119% (inactive).

With `CCN1CCN(C(=S)c2ccc(OC)cc2)CC1`, the GFP response vs DMSO is 76% (inactive).

In the case of `C=CCOc1ccc(C(=O)CC)cc1OC`, the GFP response vs DMSO was 106% (inactive).

For `CCc1cccc2c3c([nH]c12)C(CC)(CC(=O)O)OCC3` (stereo not given), the GFP response vs DMSO was 93.3% (inactive).

Turning to `COc1ccc(OC(C)C(=O)Nc2ccccc2F)cc1` (stereo not given), the GFP response vs DMSO was 108% (inactive).

Consider `CCCC(=O)Nc1ccccc1NC(C)=O`, for which the GFP response vs DMSO is 99.1% (inactive).

Take `O=C(O)CCCCCCNC(=O)c1cncc(O)c1`: the GFP response vs DMSO was 113% (inactive).

Turning to `COc1ccc(Br)cc1C(=O)Nc1ccc(C(=O)O)cc1`, the GFP response vs DMSO is 127% (inactive).

For the molecule `CC[N+]1(CC)CC2=Cc3ccccc3CC2C1` (stereo not given), the GFP response vs DMSO is 80.3% (inactive).
